Measurements published in PubChem BioAssay (NCI).
Compounds without any hit were thinned out: in the full panel of roughly 83,000, 20% have a hit.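 For each line, cells grew in 96-well plates with the test compound present at a single concentration for 48 hours.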 A number with no mark means an inactive call.

Each compound was assayed on NCI-H322M lung (assay: NCI-60 one-dose screen, 48 h (100 = growth as untreated, 0 = no growth, -100 = all killed)). Conditions: 10 µM unless noted.
Description: Growth inhibition of the NCI-H322M human Non-Small Cell Lung tumor cell line is measured as a screen for anti-cancer activity. Cells are grown in 96 well plates and exposed to the test compound for 48 hours. Compounds are tested at a single concentration, which is 10^-5 M for most compounds. The reported endpoint is percent growth (GI% or GIPRCNT), where numbers from 0 - 100% represent growth inhibition, and numbers from -100% - 0 represent cell death. For example, a value of 40 represents 60% growth inhibition. A value of 0 means no net growth occurred over the course of the experiment. A value of -40 indicates 40% of cells at the beginning of the experiment died by the end of the experiment. A value of -100 means all cells are dead at the end of the experiment.
NCI-60 Human Tumor Cell Lines Screen was performed using the standard one-dose NCI protocol, which is described in more detail at https://dtp.cancer.gov/discovery_development/nci-60/default.htm.
Compounds with GIPRCNT values below 10 were considered active. Activity score was based on GIPRCNT using the following formula: […]
Score is 0 for GIPRCNT values of 100 or above, 50 for GIPRCNT values of 0, and 100 for GIPRCNT values of -100.

Compound | growth [%]
C/C(Cc1ccccc1)=N\O | 110
O=c1cc(C(F)(F)F)[nH]c(=S)[nH]1 | 101
CCOC(=O)c1cc(Cl)c(O)c(Cl)c1 | 117
CCCCCCCCCc1ccc(OC(C)=O)cc1 | 96.8
CCOP(=O)(NC(c1ccccc1)c1ccccc1)OCC | 99
Cn1c(=O)c2nc3c(=O)n(C)c(=O)n(C)c3nc2n(C)c1=O | 101
Cc1ccc[n+](CCC(N)=O)c1 | 103
CCNCC(C)(C)O | 98
Nc1cc(F)ccc1[N+](=O)[O-] | 92.6
O=c1[nH]c(=O)c2cc(Cl)cc(Cl)c2[nH]1 | 94.8
CC(=O)OC/C(C)=C\CC(C)COC(C)=O (stereo not given) | 102
c1cc(CNCCNCc2ccncc2)ccn1 | 97
Cc1ccc(C2CCCCC2)cc1Br | 99.2
CN1C(=O)NC(c2ccc(Cl)cc2)(c2ccc(Cl)cc2)C1=O | 119
CSCC[C@@H]1C(=O)N(C)[C@H](C(C)(C)C)N1C(=O)c1ccccc1 | 97.6
Cc1ccc(S(=O)(=O)CCCl)cc1 | 128
CC1CC2C3CCC4=CC(=O)CCC4(C)C3CCC2(C)C1(O)C(=O)CO (stereo not given) | 109
CCC(=O)C1C(=O)c2ccccc2C1=O | 102
C/C(O)=C(/C=N/C(=S)Nc1ccccc1)C(=O)Nc1ccccc1C | 104
Cc1cccnc1NC1OC(=O)c2ccccc21 (stereo not given) | 96.2

Compound | growth [%]
C1Cc2onc(-c3noc4c3CCC4)c2C1 | 103
C=CCNC(=S)N/C=C(/C(=O)c1ccccc1)c1ccccc1 | 111
Oc1cc2ccccc2c(-c2c(O)c(O)cc3ccccc23)c1O | 47.9
C=C1C(=O)C2CCC1C2 (stereo not given) | 97.5
COC(CCCl)c1ccc(Cl)cc1 (stereo not given) | 97.5
CCOC(=O)c1ccc(NC(=O)Nc2nccs2)cc1 | 41.3
COc1cc(C(=O)O)c(O)c(C(C)(C)C)c1 | 107
OCc1cccnc1 | 106
CC(=O)Nc1ccc(O)c(C)c1 | 100
CC(=O)N(C(C)=O)c1ccc(C)cc1 | 102
COC1CC(OC(=O)c2ccc([N+](=O)[O-])cc2)C(COC(=O)c2ccc([N+](=O)[O-])cc2)O1 (stereo not given) | 113
COc1cc2c(c(OC)c1OC)-c1ccc(SC)c(=O)cc1[C@@H](NC1OC(CO)C(O)C(O)C1O)CC2 (stereo not given in full) | 33
O=C1NC(=O)C(c2ccccc2)O1 (stereo not given) | 98.9
COC(c1ccc2c(c1)OCO2)C(C)Br (stereo not given) | 100
CC(c1ccccc1)N1C(=O)CSC1=S (stereo not given) | 74.9
C=CCN1CCCC1=O | 89.3
Cn1c(=O)[nH]c2ccccc2c1=O | 105
Cc1c(-c2ccc(C3CCCCC3)cc2)nc2ccc(F)cc2c1C(=O)O | 56.4
C[C@H](CCC[C@H](C)OS(=O)(=O)c1ccccc1)OS(=O)(=O)c1ccccc1 | 96.7
CCCCNc1ccc(-c2ccc(NCCCC)cc2)cc1 | 95.9
